Test results taken from PMC5540273 (PLoS ONE, 2017).
Where two headings read alike, the source gives them in different places.

Tests used:
MEK5 = test system: T1, MEK5; conditions: concentration: 1 μM,replicates: in singlicate; n = 1
T1 construct: gene MAP2K5

MEK6 = test system: T2, MEK6; conditions: concentration: 1 μM,replicates: in singlicate; n = 1
T2 construct: gene MAP2K6

MELK = conditions: concentration: 1 μM,replicates: in singlicate; n = 1
MERTK = conditions: concentration: 1 μM,replicates: in singlicate; n = 1
MET = conditions: n = 1
MINK = test system: T3, MINK; conditions: concentration: 1 μM,replicates: in singlicate; n = 1
T3 construct: gene MINK1

MKK7 = conditions: concentration: 1 μM,replicates: in singlicate; n = 1
MKNK1 = conditions: concentration: 1 μM,replicates: in singlicate; n = 1
MKNK2 = conditions: concentration: 1 μM,replicates: in singlicate; n = 1
MLCK = test system: T4, MLCK; conditions: concentration: 1 μM,replicates: in singlicate; n = 1
T4 construct: gene MYLK3

[1] = concentration: 1 μM,replicates: in singlicate
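Further: KINOMEscan kinase panel screen.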

Structure (SMILES)	%Inh (MEK5) [%]	%Inh (MEK6) [%]	%Inh (MELK) [%]	%Inh (MERTK) [%]	%Inh (MET; [1]) [%]	%Inh (MINK) [%]	%Inh (MKK7) [%]	%Inh (MKNK1) [%]	%Inh (MKNK2) [%]	%Inh (MLCK) [%]	%Inh (MET; 1 µM) [%]
COc1cccc(OC)c1C(=O)Nc1cccc(-c2nn3ccccc3c2-c2ccnc(Nc3cccc(F)c3)n2)c1 [GSK361065]	93.2	3	0	50	34	0	0	0	0	2	–
N#Cc1cccc(C(=O)NC2CCN(c3ccnc(Nc4ccc(F)cc4)n3)C2)c1 (stereo not shown) [GSK1379708]	12	0	0	49	18	0	0	0	0	0	–
CCN1CCN(CCCC(=O)Nc2n[nH]c3nc(-c4ccc(O)cc4)c(Br)cc23)CC1 [SB-731579]	42	0	0	2	0	0	0	46	46	39	–
C[C@@H](Oc1cc(-n2cnc3cc(-c4ccncc4)ccc32)sc1C(N)=O)c1ccccc1Cl [GSK479719]	21	0	0	86	52	0	0	0	28	0	–
COC(=O)Nc1nc2cc(Oc3ccc(NC(=O)Nc4cc(C(F)(F)F)ccc4Cl)cc3)ccc2[nH]1.Cl [GW697465]	78	0	0	96.3	84	0	0	51	92.8	0	–
CN(c1cccc(CNc2nc(Nc3ccc4c(c3)CC(=O)N4)ncc2C(F)(F)F)c1)S(C)(=O)=O	0	0	84	80	93.9	76	0	0	28	1	–
Cn1ccc2ncnc(Oc3ccc(NC(=O)Nc4cccc(C(F)(F)F)c4)c(Cl)c3)c21	30	30	0	85	17	4	32	16	19	12	–
Cc1ccn2nc(-c3ccc(F)cc3)c(-c3ccncc3)c2c1.Cl [GW457859]	7	2	7	24	0	67	0	6	0	2	–
CS(=O)(=O)Nc1ccc(-c2ccnc3[nH]ccc23)cc1 [GSK993273]	67	16	51	56	2	23	0	72	95.9	15	–
CCCC(=O)Nc1n[nH]c2ncccc12 [SB-601436]	0	0	0	5	0	0	0	0	11	0	–
c1ccc(Oc2ccc(Nc3ccnc4ccc(-c5ccccn5)cc34)cc2)cc1 [GW407034]	99.9	0	0	9	16	0	0	0	17	13	–
COC(=O)c1cccc(NC(=O)NC2CCN(c3ccnc(Nc4cc(OC)c(OC)c(OC)c4)n3)C2)c1 (stereo not shown) [GSK1379767]	98.8	4	0	40	19	3	21	12	32	12	–
Cn1cc(-c2cccc3c(N)c(C(N)=O)nnc23)cn1	41	0	16	0	3	29	13	5	29	0	–
C[C@@H]1CNc2c(sc3ccc4nc(-c5ccncc5)ccc4c23)C(=O)N1	33	0	0	100	50	28	0	0	21	54	–
Cn1ccc2ncnc(Oc3ccc(NC(=O)Nc4ccnc(C(F)(F)F)c4)c(Cl)c3)c21	9	0	0	23	2	0	0	0	0	0	–
Cc1cccc(-c2nc(Nc3ccncc3)c3sccc3n2)n1 [GW869641]	58	10	36	0	28	77	16	0	0	10	–
CCNCC(Cc1ccccc1)NC(=O)c1cc(Br)c(-c2ccnc3[nH]ccc23)s1.Cl.Cl (stereo not shown) [GSK1383280]	55	21	97.5	34	6	64	35	0	94.3	17	–

Structure (SMILES)	%Inh (MEK5) [%]	%Inh (MEK6) [%]	%Inh (MELK) [%]	%Inh (MERTK) [%]	%Inh (MET; [1]) [%]	%Inh (MINK) [%]	%Inh (MKK7) [%]	%Inh (MKNK1) [%]	%Inh (MKNK2) [%]	%Inh (MLCK) [%]	%Inh (MET; 1 µM) [%]
CC(C)c1nc(-c2cccc(NS(=O)(=O)c3ccccc3)c2)c(-c2ccnc(Nc3ccc4c(c3)CN(C)CC4)n2)s1 [GSK1649598]	99.1	26	65	42	23	95.1	1	0	81	0	–
O=C(NCC1CC1)c1ccc(-c2cc(C(=O)NC3CC3)ccc2F)cc1 [GW810445]	0	5	17	0	0	0	8	3	0	0	–
CN1CCN(CCCNc2nccc(-c3c(-c4ccc(F)cc4)nn4cc(C(N)=O)ccc34)n2)CC1 [GW622475]	42	0	91.9	49	32	71	0	10	0	0	–
Cl.c1ccc(Oc2ccc(Nc3ccnc4cc(-c5ccc(CN6CCNCC6)o5)ccc34)cc2)nc1 [GW567142]	99.9	16	0	0	0	27	11	0	42	4	–
O=C(NOCC1CC1)c1cc(Br)c(F)c(F)c1Nc1ccc(I)cc1Cl	20	0	0	0	0	9	0	10	5	0	–
C[C@@H]1CNc2c(sc3ccc4nc(-c5ccc(O)cc5)ccc4c23)C(=O)N1	67	13	0	62	92.7	61	0	27	34	52	–
Cn1ccc2ncnc(Oc3ccc(NC(=O)Nc4cnn(C(C)(C)C)c4)c(Cl)c3)c21	18	0	16	65	35	70	0	4	78	0	–
Cc1ccc(Nc2ccnc(Nc3ccc4c(c3)CS(=O)(=O)C4)n2)cc1O.Cl [GW579362]	99.8	46	0	99.5	80	64	0	43	94.5	0	–
C[C@@H](Oc1cc(-n2cnc3cc(-c4cnn(C)c4)ccc32)sc1C(N)=O)c1ccccc1Cl [GSK580432]	42	15	15	100	69	40	0	2	20	10	–
CCOC(=O)N1CCC(n2cnc(-c3ccc(F)cc3)c2-c2ccnc(N)n2)CC1 [SB-219952]	29	1	0	21	16	54	11	19	49	0	–
O=C1NCCc2[nH]c(-c3ccncc3)cc21	35	25	21	0	–	55	0	13	23	58	33
CN1CCN(CCNc2nc3cc(Oc4ccc(NC(=O)Nc5cc(C(F)(F)F)ccc5F)cc4)ccc3[nH]2)CC1.Cl.Cl [GW768504]	2	12	0	85	6	0	0	24	26	0	–
Cc1ccc(CC(=O)N2CCc3cc(-c4cn(C)c5ncnc(N)c45)ccc32)cc1 [GSK2634758]	99.9	0	7	27	86	6	18	0	52	12	–
CS(=O)c1ccc(-c2coc3ccc(-c4n[nH]c(=O)o4)cc23)cc1 (stereo not shown)	17	0	0	0	22	7	1	9	11	32	–
C[C@@H](Oc1cc(-n2cnc3ccc(-c4ccncc4)cc32)sc1C(N)=O)c1ccccc1Cl [GSK483724]	78	0	0	35	9	23	56	0	7	32	–
O=C(Nc1n[nH]c2cc(-c3ccco3)ccc12)C1CC1 [SB-737447]	76	0	0	0	0	63	0	0	39	78	–
CN(c1ccccc1CNc1nc(Nc2ccc3c(c2)CC(=O)N3)ncc1C(F)(F)F)S(C)(=O)=O	17	93.9	94.3	97.3	86	48	0	0	0	43	–
